# A number with no mark means an inactive call.
# Tests used:
# Assay in all cases: log2 ratio of Biotin-Ahx-Ub-VS probe labelling (fragment/DMSO); higher = less target engagement (more negative = stronger competition), active = hit call of the paper (q ≤ 0.05, log2 ratio ≤ -1)
# Conditions in all cases: compound concentration: 200 uM; treatment time: 3 h
# OTUD6B = biological target: T1, OTUD6B (UniProt Q8N6M0)
# T1 sequence (whole entry): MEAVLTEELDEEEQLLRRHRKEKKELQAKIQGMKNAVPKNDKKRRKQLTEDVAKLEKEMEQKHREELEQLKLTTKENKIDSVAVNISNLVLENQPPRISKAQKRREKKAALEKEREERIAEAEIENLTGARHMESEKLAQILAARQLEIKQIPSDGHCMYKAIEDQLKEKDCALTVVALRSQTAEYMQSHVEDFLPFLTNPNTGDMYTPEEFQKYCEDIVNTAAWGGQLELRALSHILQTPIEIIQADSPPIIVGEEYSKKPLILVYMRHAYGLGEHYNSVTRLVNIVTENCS
# Procedure, shortened: (§1)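 The table lists average log2 ratios of fragment over vehicle, from an unpaired t-test on global-median-normalised Spectronaut label-free quantities. Proteins with ≥2 unique peptides were used. Samples were HEK293T lysate (495 µg) treated in triplicate with fragment at 200 µM or vehicle for 3 h, then with Biotin-Ahx-Ub-VS (0.5 µM final) for 1 h, with labelled DUBs NeutrAvidin-enriched and run by diaPASEF LC-MS/MS.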
# OTUD7B = biological target: T2, OTUD7B (UniProt Q6GQQ9)
# T2 sequence (whole entry): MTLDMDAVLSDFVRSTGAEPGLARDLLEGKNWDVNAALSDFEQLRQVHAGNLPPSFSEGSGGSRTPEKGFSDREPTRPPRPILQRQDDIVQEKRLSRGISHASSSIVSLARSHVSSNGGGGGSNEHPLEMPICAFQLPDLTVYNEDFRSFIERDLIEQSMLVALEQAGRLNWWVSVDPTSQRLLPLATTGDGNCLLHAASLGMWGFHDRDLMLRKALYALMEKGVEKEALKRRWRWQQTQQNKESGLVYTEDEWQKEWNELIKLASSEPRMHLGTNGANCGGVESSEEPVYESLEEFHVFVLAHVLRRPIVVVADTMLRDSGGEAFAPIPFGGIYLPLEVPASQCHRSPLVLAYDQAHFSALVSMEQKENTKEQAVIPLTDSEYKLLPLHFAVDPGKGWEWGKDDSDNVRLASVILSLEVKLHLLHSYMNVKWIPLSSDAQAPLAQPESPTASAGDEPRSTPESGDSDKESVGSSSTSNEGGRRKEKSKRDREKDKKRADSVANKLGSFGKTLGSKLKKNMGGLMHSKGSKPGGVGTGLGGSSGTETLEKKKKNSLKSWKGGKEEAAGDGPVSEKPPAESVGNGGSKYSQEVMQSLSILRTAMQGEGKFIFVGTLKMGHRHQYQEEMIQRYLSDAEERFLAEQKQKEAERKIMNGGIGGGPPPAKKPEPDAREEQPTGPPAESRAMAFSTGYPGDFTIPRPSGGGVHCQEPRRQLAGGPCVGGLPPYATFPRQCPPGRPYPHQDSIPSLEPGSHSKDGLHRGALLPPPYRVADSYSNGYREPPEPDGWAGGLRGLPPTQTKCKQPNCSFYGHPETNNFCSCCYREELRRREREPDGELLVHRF
# Procedure, shortened: as §1
# PRPF8 = PRPF8 (UniProt Q6P2Q9)
# Procedure, shortened: as §1
# PSMD7 = biological target: T3, PSMD7 (UniProt P51665)
# T3 sequence (whole entry): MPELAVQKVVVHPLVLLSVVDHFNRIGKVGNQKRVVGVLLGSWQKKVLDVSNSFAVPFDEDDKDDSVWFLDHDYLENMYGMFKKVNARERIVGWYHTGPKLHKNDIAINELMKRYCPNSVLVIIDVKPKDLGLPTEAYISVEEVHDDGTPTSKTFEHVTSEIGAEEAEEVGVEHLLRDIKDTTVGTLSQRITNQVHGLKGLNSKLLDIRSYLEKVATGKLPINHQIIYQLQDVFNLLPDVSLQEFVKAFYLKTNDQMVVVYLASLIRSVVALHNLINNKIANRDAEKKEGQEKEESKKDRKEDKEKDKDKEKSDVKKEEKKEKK
# Procedure, shortened: as §1
# UCHL1 = UCHL1 (UniProt P09936)
# Chain of UCHL1 (P09936 whole entry, looked up): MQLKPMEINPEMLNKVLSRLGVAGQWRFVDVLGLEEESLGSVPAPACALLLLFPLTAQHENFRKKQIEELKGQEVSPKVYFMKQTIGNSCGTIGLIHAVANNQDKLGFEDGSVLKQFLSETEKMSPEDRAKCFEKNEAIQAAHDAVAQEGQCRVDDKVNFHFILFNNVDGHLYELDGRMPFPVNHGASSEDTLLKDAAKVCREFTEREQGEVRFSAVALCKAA
# Procedure, shortened: as §1
# UCHL3 = biological target: T4, UCHL3 (UniProt P15374)
# T4 sequence (whole entry): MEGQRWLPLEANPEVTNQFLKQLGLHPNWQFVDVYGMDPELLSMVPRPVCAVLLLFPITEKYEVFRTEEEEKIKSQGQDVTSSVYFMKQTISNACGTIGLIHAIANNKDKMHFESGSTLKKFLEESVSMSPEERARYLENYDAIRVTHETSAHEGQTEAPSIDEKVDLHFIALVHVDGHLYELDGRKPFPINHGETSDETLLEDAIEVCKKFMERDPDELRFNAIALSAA
# Procedure, shortened: as §1
# UCHL5 = biological target: T5, UCHL5 (UniProt Q9Y5K5)
# T5 sequence (whole entry): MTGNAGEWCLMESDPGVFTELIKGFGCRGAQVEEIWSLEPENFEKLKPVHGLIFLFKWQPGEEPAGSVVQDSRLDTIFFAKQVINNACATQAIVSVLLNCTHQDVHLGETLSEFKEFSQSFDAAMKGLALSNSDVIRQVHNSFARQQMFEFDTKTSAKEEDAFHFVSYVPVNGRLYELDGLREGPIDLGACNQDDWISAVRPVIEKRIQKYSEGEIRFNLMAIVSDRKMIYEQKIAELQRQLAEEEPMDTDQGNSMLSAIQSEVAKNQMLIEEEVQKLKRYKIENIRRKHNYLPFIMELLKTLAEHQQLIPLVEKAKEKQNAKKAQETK
# Procedure, shortened: as §1
# USP10 = USP10 (UniProt Q14694)
# Chain of USP10 (Q14694 whole entry): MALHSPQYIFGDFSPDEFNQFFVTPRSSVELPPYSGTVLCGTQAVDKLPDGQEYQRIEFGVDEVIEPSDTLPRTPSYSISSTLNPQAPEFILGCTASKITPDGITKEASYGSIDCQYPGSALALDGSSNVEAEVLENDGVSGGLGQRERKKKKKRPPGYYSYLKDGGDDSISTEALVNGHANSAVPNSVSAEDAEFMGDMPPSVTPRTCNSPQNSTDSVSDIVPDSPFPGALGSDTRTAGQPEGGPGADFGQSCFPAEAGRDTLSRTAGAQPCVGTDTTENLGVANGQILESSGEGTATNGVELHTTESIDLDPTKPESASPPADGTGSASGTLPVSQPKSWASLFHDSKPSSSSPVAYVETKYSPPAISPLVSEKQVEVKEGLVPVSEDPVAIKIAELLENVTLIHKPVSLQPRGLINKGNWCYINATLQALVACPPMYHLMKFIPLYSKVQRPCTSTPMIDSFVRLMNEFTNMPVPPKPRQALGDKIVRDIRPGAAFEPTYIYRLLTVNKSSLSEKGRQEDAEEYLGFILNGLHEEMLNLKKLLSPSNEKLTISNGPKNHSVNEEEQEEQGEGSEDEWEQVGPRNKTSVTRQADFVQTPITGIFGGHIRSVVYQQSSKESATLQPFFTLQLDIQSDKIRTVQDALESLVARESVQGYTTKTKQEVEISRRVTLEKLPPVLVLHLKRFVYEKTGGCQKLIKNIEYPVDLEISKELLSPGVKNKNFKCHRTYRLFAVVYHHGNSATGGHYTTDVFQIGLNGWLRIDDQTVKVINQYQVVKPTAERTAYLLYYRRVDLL
# Procedure, shortened: as §1
# USP15 = biological target: T6, USP15 (UniProt Q9Y4E8)
# T6 sequence (whole entry): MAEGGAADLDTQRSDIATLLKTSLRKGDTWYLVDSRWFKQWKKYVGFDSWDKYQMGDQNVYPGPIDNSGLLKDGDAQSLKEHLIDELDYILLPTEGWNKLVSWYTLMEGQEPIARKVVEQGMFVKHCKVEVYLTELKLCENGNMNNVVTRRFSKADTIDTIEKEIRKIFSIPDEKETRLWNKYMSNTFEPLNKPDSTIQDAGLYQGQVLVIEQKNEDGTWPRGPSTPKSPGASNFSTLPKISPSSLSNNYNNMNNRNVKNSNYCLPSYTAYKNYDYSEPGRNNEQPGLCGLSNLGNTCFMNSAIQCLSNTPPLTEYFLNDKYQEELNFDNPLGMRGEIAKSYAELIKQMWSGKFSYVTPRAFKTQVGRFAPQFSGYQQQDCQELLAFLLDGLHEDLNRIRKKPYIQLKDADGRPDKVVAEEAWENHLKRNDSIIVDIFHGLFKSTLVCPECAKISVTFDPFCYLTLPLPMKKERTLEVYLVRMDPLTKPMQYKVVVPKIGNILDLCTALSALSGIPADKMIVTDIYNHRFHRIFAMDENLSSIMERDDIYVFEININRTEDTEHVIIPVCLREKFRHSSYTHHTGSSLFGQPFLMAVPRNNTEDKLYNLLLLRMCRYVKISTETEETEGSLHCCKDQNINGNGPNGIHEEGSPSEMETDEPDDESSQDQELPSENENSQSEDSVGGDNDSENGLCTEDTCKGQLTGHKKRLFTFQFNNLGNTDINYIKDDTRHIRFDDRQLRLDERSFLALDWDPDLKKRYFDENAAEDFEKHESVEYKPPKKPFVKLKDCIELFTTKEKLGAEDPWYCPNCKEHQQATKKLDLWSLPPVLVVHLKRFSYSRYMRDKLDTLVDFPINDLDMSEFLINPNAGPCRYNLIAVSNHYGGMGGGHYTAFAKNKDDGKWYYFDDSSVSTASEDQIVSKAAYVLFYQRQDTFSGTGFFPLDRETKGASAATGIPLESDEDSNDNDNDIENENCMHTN
# Procedure, shortened: as §1
# USP16 = USP16 (UniProt Q9Y5T5)
# Chain of USP16 (Q9Y5T5 whole entry, looked up): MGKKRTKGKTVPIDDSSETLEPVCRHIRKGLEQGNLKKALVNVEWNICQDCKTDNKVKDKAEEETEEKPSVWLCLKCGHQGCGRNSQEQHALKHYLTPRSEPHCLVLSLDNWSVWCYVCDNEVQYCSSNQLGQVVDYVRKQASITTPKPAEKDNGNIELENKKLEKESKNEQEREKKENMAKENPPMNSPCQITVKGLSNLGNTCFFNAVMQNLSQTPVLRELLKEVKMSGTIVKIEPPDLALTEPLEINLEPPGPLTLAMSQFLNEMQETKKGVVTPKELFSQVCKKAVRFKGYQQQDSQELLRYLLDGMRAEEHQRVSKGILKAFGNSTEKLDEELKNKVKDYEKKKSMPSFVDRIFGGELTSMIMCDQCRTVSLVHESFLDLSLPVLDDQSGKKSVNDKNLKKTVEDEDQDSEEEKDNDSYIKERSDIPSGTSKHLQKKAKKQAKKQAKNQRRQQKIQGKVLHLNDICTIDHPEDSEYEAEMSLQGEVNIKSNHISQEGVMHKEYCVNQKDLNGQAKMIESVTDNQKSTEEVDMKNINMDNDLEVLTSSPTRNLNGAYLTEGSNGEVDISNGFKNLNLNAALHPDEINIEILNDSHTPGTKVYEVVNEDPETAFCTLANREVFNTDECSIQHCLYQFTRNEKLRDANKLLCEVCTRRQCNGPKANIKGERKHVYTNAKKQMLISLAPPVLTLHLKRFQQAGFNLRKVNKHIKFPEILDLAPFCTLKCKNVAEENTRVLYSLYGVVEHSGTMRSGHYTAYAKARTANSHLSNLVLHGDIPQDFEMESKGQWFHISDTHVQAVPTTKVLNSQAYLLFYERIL
# Procedure, shortened: as §1
smiles,measurement,setting,value
O=C(CCl)N1CCc2sccc2C1,log2 ratio of Biotin-Ahx-Ub-VS probe labelling,OTUD6B,-0.251
same,log2 ratio of Biotin-Ahx-Ub-VS probe labelling,OTUD7B,-1.08 (active)
same,log2 ratio of Biotin-Ahx-Ub-VS probe labelling,PRPF8,0.249
same,log2 ratio of Biotin-Ahx-Ub-VS probe labelling,PSMD7,-0.000885
same,log2 ratio of Biotin-Ahx-Ub-VS probe labelling,UCHL1,-1.18 (active)
same,log2 ratio of Biotin-Ahx-Ub-VS probe labelling,UCHL3,-0.458
same,log2 ratio of Biotin-Ahx-Ub-VS probe labelling,UCHL5,-0.259
same,log2 ratio of Biotin-Ahx-Ub-VS probe labelling,USP10,-0.16
same,log2 ratio of Biotin-Ahx-Ub-VS probe labelling,USP15,-0.737
same,log2 ratio of Biotin-Ahx-Ub-VS probe labelling,USP16,-0.278
